Measured values as given in the supplement of paper PMC12669032.
Unmarked numbers belong to inactive results.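 Rule for the calls: active = AUC reduced over 20% with Padj below 0.05 in at least 2 of 3 replicates; inactive = otherwise.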

Key:
Test in all cases: growth AUC relative to DMSO control (median of replicates) (fraction); higher = more growth (less inhibition), active = hit call of the paper
Conditions in all cases: 20 µM; 24 h
Coprococcus comes = system: Coprococcus comes
Method in brief: (§1)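 In round-bottom 96-well plates sealed with pierced gas-permeable seals, gut bacterial monocultures in mGAM were grown anaerobically at 37 °C from OD600 0.05 with 20 µM compound (1% DMSO). OD600 readings were taken hourly for 24 h, and the minimum OD was set to 0. Area under the growth curve was then normalised to the plate median of solvent-only wells, or to row and column medians on the industrial chemical plate. The value given is the median of three biological replicates grown on separate days.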

Escherichia coli ED1a = system: Escherichia coli ED1a
Method in brief: as §1

Escherichia coli IAI1 = system: Escherichia coli IAI1
Method in brief: as §1

Eubacterium rectale = system: Eubacterium rectale
Method in brief: as §1

[1] = system: Fusobacterium nucleatum subsp. animalis
Method in brief: as §1

Lactobacillus gasseri = system: Lactobacillus gasseri
Method in brief: as §1

Lactobacillus paracasei = system: Lactobacillus paracasei
Method in brief: as §1

Odoribacter splanchnicus = system: Odoribacter splanchnicus
Method in brief: as §1

[2] = system: Parabacteroides distasonis
Method in brief: as §1

Parabacteroides merdae = system: Parabacteroides merdae
Method in brief: as §1

Roseburia intestinalis = system: Roseburia intestinalis
Method in brief: as §1

Streptococcus salivarius = system: Streptococcus salivarius
Method in brief: as §1

| Structure (SMILES) | growth AUC (Coprococcus comes) | growth AUC (Escherichia coli ED1a) | growth AUC (Escherichia coli IAI1) | growth AUC (Eubacterium rectale) | growth AUC [1] | growth AUC (Lactobacillus gasseri) | growth AUC (Lactobacillus paracasei) | growth AUC (Odoribacter splanchnicus) | growth AUC [2] | growth AUC (Parabacteroides merdae) | growth AUC (Roseburia intestinalis) | growth AUC (Streptococcus salivarius) |
| --- | --- | --- | --- | --- | --- | --- | --- | --- | --- | --- | --- | --- |
| Clc1cc(Cl)nc(-c2ccccc2)n1 | 1.02 | 1.01 | 0.997 | 1.06 | 1.08 | 0.883 | 1 | 1.02 | 0.991 | 0.965 | 0.956 | 0.99 |
| COc1cnc(OC)n2nc(NS(=O)(=O)c3c(OCC(F)F)cccc3C(F)(F)F)nc12 | 1.01 | 1.01 | 1.02 | 0.954 | 0.96 | 1.08 | 0.965 | 1.01 | 1.01 | 1.01 | 1.01 | 0.959 |
| COP(=S)(OC)Oc1nc(Cl)c(Cl)cc1Cl | 0.978 | 0.986 | 0.997 | 0.913 | 0.94 | 1.07 | 0.989 | 0.942 | 0.937 | 0.951 | 1 | 1.02 |
| CC(C)(C)C(=O)C(Oc1ccc(Cl)cc1)n1cncn1 (stereo not drawn) | 1.03 | 1.02 | 1.02 | 1.05 | 0.974 | 1.05 | 1.02 | 1.04 | 1.03 | 0.985 | 1.03 | 1.01 |
| CCC1COC(Cn2cncn2)(c2ccc(Cl)cc2Cl)O1 (stereo not drawn) | 0.982 | 0.988 | 0.96 | 0.755 | 0.917 | 1.1 | 0.92 | 0.983 | 1 | 0.948 | 0.936 | 0.948 |
| CNC(=O)CSP(=O)(OC)OC | 1.04 | 1.01 | 1.03 | 1.01 | 1.04 | 1.06 | 1.05 | 1.05 | 1.02 | 1.01 | 1.02 | 1.01 |
| COC(=O)c1cc(Oc2ccc(Cl)cc2Cl)ccc1[N+](=O)[O-] | 0.993 | 0.985 | 0.982 | 1.11 | 0.975 | 0.933 | 0.928 | 0.934 | 0.449 (active) | 0.958 | 0.891 | 1.02 |
| CCc1cc(C)cc(CC)c1-c1c(OC(=O)C(C)(C)C)n2n(c1=O)CCOCC2 | 0.964 | 0.99 | 0.976 | 1.14 | 1.1 | 0.845 | 1.03 | 1.03 | 0.851 | 1.01 | 0.981 | 1.02 |
| Nc1nc(N)nc(NC2CC2)n1 | 1 | 0.982 | 0.986 | 1.04 | 1.04 | 0.877 | 0.959 | 1.04 | 1.03 | 1 | 0.97 | 0.981 |
| CCOCN(C(=O)CCl)c1c(C)cccc1CC | 1.01 | 1 | 1.04 | 0.983 | 1.04 | 1.03 | 1.05 | 1.01 | 1.03 | 0.974 | 1.01 | 1 |
| CNC(=O)/C(=N\OC)c1ccccc1Oc1ccccc1 | 1.01 | 1.01 | 1 | 0.963 | 0.974 | 1.05 | 0.986 | 0.961 | 1.02 | 0.99 | 0.995 | 0.999 |
| COC[C@H](C)N(C(=O)CCl)c1c(C)csc1C | 1 | 0.985 | 0.981 | 1.17 | 0.988 | 0.922 | 0.95 | 0.976 | 0.963 | 0.956 | 0.966 | 1.04 |
| CN(C(=O)COc1nc2ccccc2s1)c1ccccc1 | 1.01 | 1.02 | 0.952 | 1 | 1.1 | 1.13 | 1.02 | 0.934 | 0.948 | 0.998 | 1.08 | 1 |
| N#CCNC(=O)c1cnccc1C(F)(F)F | 0.993 | 1.01 | 0.961 | 0.97 | 0.991 | 1.06 | 0.974 | 1.02 | 1.02 | 1.03 | 1 | 0.995 |
| CCS(=O)(=O)c1cccnc1S(=O)(=O)NC(=O)Nc1nc(OC)cc(OC)n1 | 0.968 | 1 | 0.999 | 0.943 | 0.912 | 1.01 | 0.996 | 0.897 | 1.02 | 0.993 | 1 | 0.93 |
| Cn1cc(-c2ccccc2)c(=O)c(-c2cccc(C(F)(F)F)c2)c1 | 1.02 | 0.978 | 0.968 | 0.998 | 0.907 | 0.963 | 0.983 | 0.974 | 0.999 | 0.943 | 1.04 | 0.986 |
| COP(=S)(OC)Oc1ccc(S(C)(=O)=O)c(C)c1 | 1.03 | 0.991 | 0.985 | 1 | 1.1 | 0.901 | 1.01 | 1.03 | 0.987 | 0.993 | 0.985 | 0.972 |
| CN(C)C(=O)Nc1cccc(C(F)(F)F)c1 | 0.965 | 1.01 | 0.986 | 1.01 | 1.05 | 1.05 | 0.985 | 1.07 | 0.961 | 1 | 0.979 | 0.991 |
| C[C@H]1[C@H](c2ccc(Cl)cc2)SC(=O)N1C(=O)NC1CCCCC1 | 1.03 | 1 | 0.996 | 1.05 | 1.07 | 0.791 | 1.03 | 0.832 | 0.725 | 0.947 | 0.922 | 0.985 |
| C=CC1(C)OC(=O)N(c2cc(Cl)cc(Cl)c2)C1=O (stereo not drawn) | 0.982 | 0.979 | 0.967 | 0.956 | 0.991 | 1.1 | 0.878 | 0.982 | 0.98 | 0.982 | 0.973 | 1.02 |
| CCNc1nc(Cl)nc(NC(C)(C)C)n1 | 0.995 | 0.977 | 1.01 | 1.07 | 0.975 | 0.947 | 1.03 | 1.01 | 0.992 | 0.979 | 0.955 | 0.986 |
| CCCCN(CC)c1c([N+](=O)[O-])cc(C(F)(F)F)cc1[N+](=O)[O-] | 1.03 | 0.994 | 1 | 0.864 | 1.04 | 1 | 1.03 | 1.05 | 1.06 | 1 | 1.04 | 1.03 |
| CCC(C)(c1ccc(O)cc1)c1ccc(O)cc1 | 1.01 | 1 | 1.01 | 0.882 | 1.04 | 1 | 0.989 | 0.872 | 0.743 | 0.968 | 0.947 | 0.96 |
| CC(=O)CC(c1ccc(Cl)cc1)c1c(O)c2ccccc2oc1=O (stereo not drawn) | 0.987 | 0.952 | 1.02 | 0.881 | 0.929 | 1.3 | 0.982 | 0.971 | 0.787 (active) | 0.954 | 1.04 | 0.987 |
